From PMC4552634, “A New Set of Chemical Starting Points with Plasmodium falciparum Transmission-Blocking Potential for Antimalarial Drug Discovery” (PLoS ONE, 2015)
Screen size: about 13,000 compounds; about 3,200 (25%) showed an effect of 50% or more. This is one part of the list.

tested on: P. falciparum stage V gametocytes; design: BacTiter-Glo ATP luminescence viability of purified stage V gametocytes in 384-well plates, per cent inhibition versus DMSO; settings: 48 h, 5 µM; inhibitor

SMILES | % Inhibition [%]
O=S(=O)(Nc1ccc(CCN2CCC(N3CCCCC3)CC2)cc1)c1cccc(C(F)(F)F)c1 [TCMDC-134090] | 84.05
CC(CNc1ccnc(Nc2ccc3[nH]c(=O)[nH]c3c2)n1)c1ccccc1 (stereo not shown) [TCMDC-136806] | -16.39
N#Cc1ccc2c(c1)CN(C1CCC(NC(=O)/C=C/c3cc(C(F)(F)F)cc(C(F)(F)F)c3)CC1)CCC2 (stereo not shown) [TCMDC-133502] | -43.57
O=C(NCC1CN(Cc2ccc(N3CCCC3)o2)CCCO1)c1ccc2c(c1)OCO2 (stereo not shown) [TCMDC-134852] | -25.48
O=C(/C=C/c1ccc(Cl)c(Cl)c1)N1CCC(NCc2ccc3[nH]ccc3c2)CC1 [TCMDC-134198] | 36.44
CC1CCCCC1N(C)C1CCN(CCCNC(=O)C=Cc2ccc(Cl)cc2Cl)CC1 (stereo not shown) [TCMDC-124444] | 93.47
CN(C)C(=S)NN=Cc1cccc(O)c1O [TCMDC-137879] | 23.09
N#Cc1ccc(N2CCN(Cc3cccc(-c4ccc(-c5nc6ccccc6[nH]5)cc4)c3)CC2)nc1.O=C(O)C(F)(F)F [TCMDC-133937] | 5.421
COc1ccc2nccc([C@@H](O)CN3CCC(NCc4cc5cc(C)ccc5s4)CC3)c2c1 [TCMDC-140682] | 12.73
Cc1c(CCc2cccc(F)c2F)[nH]c2ccccc2c1=O [TCMDC-141293] | 23.35
CC1CCC2(CC1)NC(N)=NC(=N)N2OCCCCCCCCO (stereo not shown) [TCMDC-131600] | 80.95
CN(C)c1ccc(CN2CCC(CNC(=O)c3cc(-c4ccccc4F)cs3)C2)cc1.O=C(O)C(F)(F)F (stereo not shown) [TCMDC-134453] | 72.61
Clc1ccc(-c2cnc3ccc(NCc4ccncc4)nn23)cc1 [TCMDC-136682] | 21.16
COc1ccc(-c2ccc(NC(=O)c3cccc(Cl)c3)cc2)cc1CNC(C)C [TCMDC-132524] | 39.19
O=C(Nc1ccc(-c2cccc(-c3nc4ccc(F)cc4[nH]3)c2)cc1)Nc1ccsc1 [TCMDC-133218] | -7.279
COc1ccc2nccc([C@@H](O)CN3CCC(NC(=O)c4ccc(Oc5ccccc5)cc4)CC3)c2c1 [TCMDC-141028] | -18.23
CCOC(=O)c1ccc(NC(=O)Nc2cccc(-c3ccc(-c4nc5ccccc5[nH]4)cc3)c2)cc1 [TCMDC-133266] | -19.34
COc1ccc(CNCc2cccc(-c3cccc(-c4nc5ccc(F)cc5[nH]4)c3)c2)cc1 [TCMDC-132717] | -45.78
Cc1ccccc1OCCCc1c(C)nc(N)nc1N [TCMDC-138070] | -46.3
CC(=O)c1ccc(NC(=O)CSc2nc(-c3ccccc3Cl)ns2)cc1 [TCMDC-124545] | -8.871
Oc1ccc2ccccc2c1C=NNc1nc(Nc2ccccc2)nc(N2CCOCC2)n1 [TCMDC-123839] | -12.77
CCc1c[nH]c2c(N3CCCS3(=O)=O)cc(C(=O)N[C@@H](Cc3ccccc3)[C@H](O)CNC3CCCCC3)cc12 [TCMDC-135169] | 49.22

SMILES | % Inhibition [%]
O=C(Nc1ccc(C(F)(F)F)cc1)NC1CCN(c2ccnc3ccccc23)C1 (stereo not drawn) [TCMDC-133578] | 40.18
Nc1nc(N)c2cc(S(=O)(=O)c3ccc4ccccc4c3)ccc2n1 [TCMDC-137192] | 3.776
N#Cc1ccc(NC(=NC2CCN(Cc3ccccc3)CC2)Nc2ccccc2Cl)c(O)c1 [TCMDC-140256] | -5.798
COc1ccc(Nc2ncc3c(-c4cccc(NC(=O)Cc5ccncc5)c4)c[nH]c3n2)cc1OC [TCMDC-135286] | -39.63
C=CCNC(=O)C(C)c1ccc2cc(OC)ccc2c1 (stereo not drawn) [TCMDC-132021] | 24.74
COc1cc2nc(NCc3nc4ccccc4[nH]3)nc(N)c2cc1OC.Cl [TCMDC-131892] | 36.75
CN(C)c1cccc2c1nc(-c1ccco1)n2CC1CCCN1 (stereo not shown) [TCMDC-133408] | -1.299
CC[C@H]1CN2CCc3c([nH]c4ccccc34)[C@@H]2C[C@@H]1CC1c2cc(OC)c(OC)cc2CCN1C (stereo partly drawn) [TCMDC-142011] | -85.21
O=C(Nc1ccc(Cl)cc1)c1ccc(CN2CCCN(CC3CCCCC3)CC2)cc1 [TCMDC-136400] | -37.54
COc1ccc(C(=O)Cn2nc(-c3ccc(Cl)cc3)ccc2=O)c(OC)c1 [TCMDC-135946] | -6.888
COc1ccc2nccc([C@@H](O)CN3CCC(NC(=O)COc4nc(SCc5ccc(F)cc5)nc5c4CCC5)CC3)c2c1 [TCMDC-141132] | -0.4192
CC[C@@]1(O)C(=O)OCc2c1cc1n(c2=O)Cc2c-1nc1cc3c(cc1c2CN1CCOCC1)OCO3 [TCMDC-131876] | 7.387
Nc1ccncc1C(=O)NCCCCN1CCN(c2nsc3ccccc23)CC1 [TCMDC-137310] | 70.91
O=C(NC(CCCN1CCC2(CC1)OCc1ccccc12)c1ccc(Cl)c(Cl)c1)c1cc(C(F)(F)F)cc(C(F)(F)F)c1 (stereo not shown) [TCMDC-141897] | 69.2
CCCOc1c(CCNCCCCNCCc2ccc3ccccc3c2OCCC)ccc2ccccc12 [TCMDC-137950] | 113.4
Clc1ccc2c(NCc3ccccn3)ccnc2c1 [TCMDC-125103] | 3.053
CN(C)CCNC(=O)[C@H](Cc1ccccc1)NC(=O)c1ccc(O)c(-c2ccc(Cl)c(Cl)c2)c1 [TCMDC-140864] | 22.21
CC(Cc1ccc(OCCCCOc2ccccc2)cc1)NCCc1ccc(Oc2ccccc2)cc1 (stereo not shown) [TCMDC-140021] | 88.65
COc1cc(C(=O)N2CCC(CCN3CCC4(CC3)CN(S(C)(=O)=O)c3ccccc34)CC2Cc2ccc(Cl)c(Cl)c2)cc(OC)c1OC (stereo not drawn) [TCMDC-141627] | 50.03
Cc1ccc2c(C3=CCN(CCCCC4(C)C(=O)Nc5c(F)cccc54)CC3)c(C)[nH]c2c1 (stereo not shown) [TCMDC-141005] | 12.05
CC(C)CC(=O)N(Cc1ccc(-c2ccc(CNC3Cc4ccccc4C3)cc2)cc1)C1CCNCC1 [TCMDC-141449] | 118.6
